From PubChem BioAssay (NCATS)
Where “and” joins values, the source holds several entries; their conditions need not be identical. Equal values may be shown once. Inconclusive results are not listed. A call without a number means that no potency is given here. Calls of active or inactive are those of the source. Unless noted, the call rests on the fitted dose curve; in most records, active means well fitted curve in the direction sought with a large enough effect; inconclusive means small, poorly fitted or top-dose-only effect, or another doubt; inactive means no such curve, though single readings can be large; an effect the other way counts as inactive or inconclusive.

Experiments:
[1] = Confirmation and Secondary Assay for Modulators of Hemoglobin Beta Chain Splicing at IVS2 705 locus (AID 930);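 further: HeLa cells stably expressing the EGFP-705 splicing reporter; series mostly up to about 46 µM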
In short: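 Restored EGFP fluorescence after 2-day compound exposure reports splicing correction in IVS2-705 EGFP reporter HeLa cells; positive control was 500 nM splice-blocking PNA oligo. Signal measured as well total peak GFP intensity (488 nm excitation).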

[2] = target: Pyruvate kinase (Leishmania mexicana) (UniProt Q27686); assay: qHTS Validation Assay for Inhibitors of Leishmania Mexicana Pyruvate Kinase (AID 945)
In short: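 Purified LmPYK (E451W mutant, 0.2 nM) was incubated 1 h at room temperature with 0.5 mM PEP and 0.1 mM ADP in 50 mM imidazole pH 7.2, 50 mM KCl, 7 mM MgCl2; ATP formed was read by PKLight luminescence, normalized to DMSO wells.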

[3] = target: Pyruvate kinase PKM (Homo sapiens) (UniProt P14618); assay: qHTS Assay for Activators of Human Muscle Pyruvate Kinase (AID 954; active means well fitted curve in the direction sought with a large enough effect, not every such curve was filed as active)
In short: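 A coupled luminescent readout tracked ATP made from ADP by purified PKM2. Final conditions included 0.1 nM enzyme, PEP and ADP at 0.5 and 0.1 mM, pH 7.2 imidazole buffer with BSA, and a one-hour room-temperature reaction.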

[4] = MultiTox-Fluor Cytotoxicity Assay - LYMP1-001 - Dead Cells (AID 946); further: potency means the concentration at half of the fitted maximal effect
In short: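 AC50 from Hill fit of concentration-response; data normalized to DMSO (basal) and 15 uM tetraoctylammonium bromide (100%). LYMP1-001 lymphoblastoid cells, 2500/well, 16 hr compound at 37 C; dead-cell protease fluorescence, Ex/Em 485/520.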

[5] = MultiTox-Fluor Cytotoxicity Assay - LYMP1-001 - Live Cells (AID 947)
[6] = Cell Viability - LYMP1-002 - Assay at 16 hr (AID 948)
In short: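 LYMP1-002 human lymphoblastoid cells, 2500/well, were treated with compounds for 16 hr at 37 C in complete medium. Viability was read as intracellular ATP by CellTiter-Glo luminescence, and AC50 was derived from a Hill fit to concentration-response data.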

[7] = MultiTox-Fluor Cytotoxicity Assay - LYMP1-002 - Live Cells (AID 955);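 further: cells exposed to compound for 16 hours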
In short: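 In this qHTS viability format, lymphoblastoid cells (LYMP1-002, human) received compound for 16 hr at 37 C. Fluorogenic GF-AFC cleavage by viable cells was detected at 405/510 nm after 1 h at room temperature.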

[8] = Cell Viability - LYMP1-003 - Assay at 24 hr (AID 963)
In short: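 The lymphoblastoid line was treated with titrated compounds for 24 hours, and viable cell number estimated from luciferase-based ATP luminescence.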

[9] = Cell Viability - LYMP1-003 - Assay at 40 hr (AID 964); further: nearly all actives have a fitted effect of over 60% in size; further: potency means the concentration at half of the fitted maximal effect
In short: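 Acute toxicity is scored as a concentration-dependent loss of intracellular ATP in LYMP1-003 cells (2500/well, complete medium) after 40 hr at 37 C, measured by CellTiter-Glo luminescence; AC50 values derive from standard Hill modelling.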

[10] = Cell Viability - LYMP2-003 (AID 965);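 further: cells exposed to compounds for 24 h before reading; nearly all actives have a fitted effect of over 50% in size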
In short: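 Human lymphoblastoid LYMP2-003 cells, 2500/well, exposed to compounds for 24 h at 37 C in complete medium. Viability read as intracellular ATP by CellTiter-Glo luminescence; AC50 from Hill-equation fits of qHTS concentration-response data.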

[11] = Cell Viability - LYMP2-004 (AID 966); further: nearly all actives have a fitted effect of over 65% in size
In short: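 Viable-cell number estimated from ATP luminescence (CellTiter-Glo) in 2500 human lymphoblastoid cells/well after 24 hr at 37 C with compound. AC50 fitted to the standard Hill equation.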

[12] = Cell Viability - LYMP2-005 (AID 967); further: series mostly up to about 92 µM
In short: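 Human lymphoblastoid LYMP2-005 cells, 2,500 per well in complete medium, rested 5 h at 37C then compound-treated 24 h at 37C. Intracellular ATP read by CellTiter-Glo luminescence after 30 min at room temperature; AC50 from Hill-equation fits of concentration-response data.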

[13] = target: Muscarinic acetylcholine receptor M1 (Rattus norvegicus) (UniProt P08482); assay: qHTS Assay for Antagonists of Acetylcholine Muscarinic M1 Receptor: Measurement of IP-One Response (AID 944); further: nearly all actives have a fitted effect of over 75% in size; further: potency means the concentration at half of the fitted maximal effect
In short: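 Antagonism was measured as loss of carbachol-driven (EC80) IP1 accumulation in CHO cells carrying rat M1, using a homogeneous IP-One TR-FRET kit read at 620 and 665 nm.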

[14] = target: Muscarinic acetylcholine receptor M1 (Rattus norvegicus) (UniProt P08482); assay: qHTS Assay for Antagonists of Acetylcholine Muscarinic M1 Receptor: Kinetic Measurement of Intracellular Calcium Response (AID 943); further: potency means the concentration at half of the fitted maximal effect; nearly all actives have a fitted effect of over 75% in size
In short: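 Quantitative HTS in CHO-M1 (rat receptor) cells: 10 min compound exposure ahead of 100 nM carbachol, Fluo-4 fluorescence followed 4 min, value expressed as peak-to-basal ratio.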

Pyruvate kinase PKM (Homo sapiens), sequence (P14618 whole entry, looked up): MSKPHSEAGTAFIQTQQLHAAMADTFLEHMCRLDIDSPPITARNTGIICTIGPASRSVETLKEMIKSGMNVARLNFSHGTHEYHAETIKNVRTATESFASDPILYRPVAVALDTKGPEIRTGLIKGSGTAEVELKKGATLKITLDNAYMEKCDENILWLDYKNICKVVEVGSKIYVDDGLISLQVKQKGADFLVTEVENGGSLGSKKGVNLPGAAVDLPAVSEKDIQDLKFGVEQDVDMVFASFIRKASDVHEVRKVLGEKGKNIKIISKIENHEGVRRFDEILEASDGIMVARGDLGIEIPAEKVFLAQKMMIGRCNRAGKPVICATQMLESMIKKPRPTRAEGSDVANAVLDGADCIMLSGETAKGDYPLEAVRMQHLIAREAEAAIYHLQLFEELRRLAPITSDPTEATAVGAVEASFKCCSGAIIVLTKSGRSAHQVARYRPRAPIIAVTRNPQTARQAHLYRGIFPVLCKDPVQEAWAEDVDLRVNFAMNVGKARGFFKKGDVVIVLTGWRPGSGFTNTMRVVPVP
Muscarinic acetylcholine receptor M1 (Rattus norvegicus), sequence (P08482 whole entry, looked up): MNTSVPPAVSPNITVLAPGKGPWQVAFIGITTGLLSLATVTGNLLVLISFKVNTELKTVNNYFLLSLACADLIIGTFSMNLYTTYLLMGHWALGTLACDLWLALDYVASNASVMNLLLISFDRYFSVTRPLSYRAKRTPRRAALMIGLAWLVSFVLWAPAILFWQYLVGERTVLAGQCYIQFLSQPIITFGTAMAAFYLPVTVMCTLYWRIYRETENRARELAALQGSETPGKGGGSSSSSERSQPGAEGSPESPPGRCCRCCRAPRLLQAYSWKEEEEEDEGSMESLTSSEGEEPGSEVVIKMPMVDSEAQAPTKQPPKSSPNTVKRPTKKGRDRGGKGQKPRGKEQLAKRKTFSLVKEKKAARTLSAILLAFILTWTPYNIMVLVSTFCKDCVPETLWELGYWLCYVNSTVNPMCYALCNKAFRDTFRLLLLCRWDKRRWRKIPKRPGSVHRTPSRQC
Pyruvate kinase (Leishmania mexicana), sequence (Q27686 2-499 E452W): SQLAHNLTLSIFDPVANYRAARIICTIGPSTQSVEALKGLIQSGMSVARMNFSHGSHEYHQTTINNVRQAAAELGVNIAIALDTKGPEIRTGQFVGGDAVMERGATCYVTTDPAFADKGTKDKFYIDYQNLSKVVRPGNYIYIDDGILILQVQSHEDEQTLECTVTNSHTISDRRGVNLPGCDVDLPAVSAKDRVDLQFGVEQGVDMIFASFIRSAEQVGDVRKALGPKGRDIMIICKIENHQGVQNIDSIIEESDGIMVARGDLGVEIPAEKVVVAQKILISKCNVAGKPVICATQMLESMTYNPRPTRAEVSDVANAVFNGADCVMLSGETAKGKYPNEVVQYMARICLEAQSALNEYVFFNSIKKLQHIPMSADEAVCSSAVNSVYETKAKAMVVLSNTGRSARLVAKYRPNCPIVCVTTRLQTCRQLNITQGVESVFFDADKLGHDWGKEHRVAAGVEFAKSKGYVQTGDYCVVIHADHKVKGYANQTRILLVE

OCCN1CCN(CCCN2c3ccccc3Sc3ccc(C(F)(F)F)cc32)CC1
outcome [1]: inactive
Potency [2]: inactive
outcome [3]: inactive

CC(COc1ccccc1)N(CCCl)Cc1ccccc1 (centres undefined)
outcome [1]: inactive
Potency [4]: inactive
outcome [5]: inactive
outcome [6]: inactive
outcome [7]: inactive
outcome [8]: inactive
Potency [9]: inactive
outcome [10]: inactive
outcome [11]: inactive
outcome [12]: inactive

OCCN(CCO)c1nc(N2CCCCC2)c2nc(N(CCO)CCO)nc(N3CCCCC3)c2n1
outcome [1]: inactive
Potency [2]: inactive
outcome [3]: inactive

O=C(CCCN1CCC(O)(c2ccc(Cl)cc2)CC1)c1ccc(F)cc1
outcome [1]: inactive
Potency [2]: inactive
outcome [3]: inactive

COC(=O)Nc1nc2ccc(C(=O)c3cccs3)cc2[nH]1
outcome [1]: inactive
Potency [2]: inactive
outcome [3]: inactive

COc1cc2nc(N(C)CCCNC(=O)C3CCCO3)nc(N)c2cc1OC (centres undefined)
outcome [1]: inactive

CN1CCN2c3ccccc3Cc3ccccc3C2C1 (centres undefined)
outcome [1]: inactive

CCCCc1oc2ccccc2c1C(=O)c1cc(I)c(OCCN(CC)CC)c(I)c1
outcome [1]: inactive
Potency [13]: inactive
Potency [2]: inactive
outcome [3]: inactive

CC(C(=O)O)c1cccc(C(=O)c2ccccc2)c1 (centres undefined)
outcome [1]: inactive

CN(C)CCOC(c1ccccc1)c1ccccc1
outcome [1]: inactive
Potency [2]: inactive
outcome [3]: inactive

COc1ccccc1OCC(O)CN1CCN(CC(=O)Nc2c(C)cccc2C)CC1 (centres undefined)
outcome [1]: inactive

CC12CC3CC(C)(C1)CC(N)(C3)C2
outcome [1]: inactive

CCCNCC(O)COc1ccccc1C(=O)CCc1ccccc1 (centres undefined)
outcome [1]: inactive

CC[C@@]1(O)C(=O)OCc2c1cc1n(c2=O)Cc2cc3c(CN(C)C)c(O)ccc3nc2-1
outcome [1]: inactive

CC(=O)OCC(CCn1cnc2cnc(N)nc21)COC(C)=O
outcome [1]: inactive

COc1cc2c(c(OC)c1OC)-c1ccc(OC)c(=O)cc1[C@@H](NC(C)=O)CC2
Potency [13]: inactive
Potency [2]: inactive
Potency [4]: 63.1 nM (active) and 100 nM (active)
outcome [3]: inactive
Potency [9]: 20 nM (active)
outcome [11]: inactive

Cc1ccc(C(=O)Nc2ccc(S(=O)(=O)O)c3cc(S(=O)(=O)O)cc(S(=O)(=O)O)c23)cc1NC(=O)c1cccc(NC(=O)Nc2cccc(C(=O)Nc3cc(C(=O)Nc4ccc(S(=O)(=O)O)c5cc(S(=O)(=O)O)cc(S(=O)(=O)O)c45)ccc3C)c2)c1
outcome [1]: inactive
Potency [14]: 1580 nM (active)
Potency [13]: inactive
Potency [2]: inactive
outcome [3]: inactive

COc1ccccc1OCCNCC(O)COc1cccc2[nH]c3ccccc3c12 (centres undefined)
outcome [1]: inactive

NC(CO)C(=O)NNCc1ccc(O)c(O)c1O (centres undefined)
outcome [1]: inactive

CN(C)C(=N)N=C(N)N
outcome [1]: inactive

CC1COc2c(N3CCN(C)CC3)c(F)cc3c(=O)c(C(=O)O)cn1c23 (centres undefined)
outcome [1]: inactive

CNCCCC12CCC(c3ccccc31)c1ccccc12
outcome [1]: inactive
Potency [2]: inactive
outcome [3]: inactive

CN(C)CCC=C1c2ccccc2C=Cc2ccccc21
outcome [1]: inactive
Potency [14]: 31.6 nM (active)
Potency [13]: 112 nM (active)
Potency [2]: inactive
outcome [3]: inactive

CCC1(C)CC(=O)NC1=O (centres undefined)
outcome [1]: inactive

CN(C)C(=O)C(CCN1CCC(O)(c2ccc(Cl)cc2)CC1)(c1ccccc1)c1ccccc1
outcome [1]: inactive
Potency [2]: inactive
outcome [3]: inactive
